Assay outcomes deposited in PubChem by Broad Institute.
This is a sample that favours compounds with a hit; in the whole collection about 6.7% have one here.
C diff HTS = inhibitors of Clostridium difficile growth; hit rate 0.25% among 86,000; AID 1259249; growth activity, negative = inhibition, % at 16 µg/mL (by protocol); Clostridium difficile clinical isolate growth, OD600, 24 h; stronger effect = lower value;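 active means mean growth activity at or below -80% and every replicate also at or below -80%; inconclusive means mean at or below -80% but some replicate above -80%; inactive means mean growth activity above -80%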;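 further: 0% = DMSO wells and -100% = levofloxacin 16 µg/mL wells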
Pf Dd2 inh = blocks growth of Plasmodium falciparum Dd2 parasites; hit rate 2.3% among 94,000; activity change, % at 10 µM; P. falciparum Dd2 growth, SYBR Green, 72 h; stronger effect = lower value; in the data active means activity change below about -80%; inconclusive means no clear call, values can overlap the other calls
T cruzi growth-1 = T. cruzi proliferation inhibition; inhibition, % at 8.34 µM; hit rate 5.9% among 77,000; T. cruzi beta-gal in NIH3T3, GalScreen luminescence, 90 h;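 active means mean inhibition above about 93%, with at least 55% of replicates each passing it, limit read from the data, passing the limit was not always enough; inconclusive means only one of those two conditions holds; inactive means neither condition holds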
T cruzi growth-2 = blocks T. cruzi growth in NIH3T3 host cells | hit rate 72% among 5,600 | shares compounds with T cruzi growth-1 | T. cruzi beta-gal in NIH3T3, GalScreen luminescence, 90 h | inhibition, % at 8.35 µM;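 active means mean replicate inhibition above about 95% and at least 55% of replicates individually reaching it, limit read from the data; inconclusive means only one of the two criteria is met; inactive means neither criterion is met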
T cruzi growth-3 = inhibitors of T. cruzi proliferation. inhibition, % at 2.09 µM. hit rate 21% among 5,600. T. cruzi beta-gal in NIH3T3, GalScreen luminescence, 90 h. shares compounds with T cruzi growth-1;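 active means mean inhibition above about 95%, with at least 55% of replicates also reaching it, limit read from the data; inconclusive means meets just one of the two conditions; inactive means meets neither condition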;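 further: plate controls were neutral control median for no effect and positive control median for full effect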
NIH3T3 tox = kills mouse NIH/3T3 fibroblasts; hit rate 14% among 5,600; shares compounds with T cruzi growth-1; cytotoxicity (signal decrease), % at 8.35 µM; AID 651742; NIH/3T3 viability, CellTiter-Glo ATP luminescence, 90 h;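 active means mean signal decrease across replicates above about 35% based on untreated-well scatter, with enough replicates individually passing, limit read from the data; inconclusive means no rule stated though some were filed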;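 further: 0% = median of neutral control wells and 100% = median of positive control wells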
NIH3T3 tox 2 = NIH/3T3 (mouse) viability loss; hit rate 56% among 5,600; AID 651744; shares compounds with T cruzi growth-1; NIH/3T3 viability, CellTiter-Glo ATP luminescence, 90 h; inhibition, % at 24.9 µM;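 active means mean loss of cell viability signal at or above a set limit, and enough replicates individually reaching it; inconclusive means meets only the mean limit or only the replicate share; inactive means meets neither condition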;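 further: 0% = median of neutral control wells and 100% = median of positive control wells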
* = called active by the depositor; ? = inconclusive; nt = no result given.

SMILES	C diff HTS	Pf Dd2 inh	T cruzi growth-1	T cruzi growth-2	T cruzi growth-3	NIH3T3 tox	NIH3T3 tox 2
CC(C)C#Cc1ccc2c(c1)O[C@@H](CN(C)C(=O)C1CCCCC1)[C@@H](C)CN([C@H](C)CO)S2(=O)=O	8.8	-29.1	80.3	nt	nt	nt	nt
C[C@@H]1CN([C@@H](C)CO)S(=O)(=O)c2ccc(C3=CCCCC3)cc2O[C@H]1CN(C)C(=O)Cc1ccccc1	-9.2	-42.9	?	105.3*	41.2	52.8*	51.8*
C[C@@H]1CN([C@@H](C)CO)C(=O)c2cc(NC(=O)CCCN(C)C)ccc2O[C@@H](C)CCCCO[C@H]1CN(C)Cc1ccc(C(F)(F)F)cc1	2.4	-84.0*	83.0	nt	nt	nt	nt
COc1ccc(S(=O)(=O)Nc2ccc3c(c2)C(=O)N([C@H](C)CO)C[C@H](C)[C@H](CN(C)S(=O)(=O)c2ccc(F)cc2)OCCCC[C@@H](C)O3)cc1	10.5	14.2	-2.0	nt	nt	nt	nt
COc1ccc2c3c([nH]c2c1)[C@@H](CO)N(C(=O)c1cccc(F)c1)CC31CCN(C(=O)CC2CC2)CC1	6.2	-45.0	nt	nt	nt	nt	nt
O=C(CCN1CCCCC1)NCC[C@@H]1CC[C@H](NC(=O)Nc2ccc(Cl)cc2)[C@H](CO)O1	1.9	-0.1	-17.4	nt	nt	nt	nt
C[C@H]1CN([C@@H](C)CO)S(=O)(=O)c2ccc(C#Cc3ccc(F)cc3)cc2O[C@@H]1CN(C)S(=O)(=O)c1ccc(F)cc1	-1.5	-49.7	?	95.5*	112.7*	33.1	68.1*
CO[C@H]1CN(C)C(=O)c2cc(NC(=O)NC3CCCCC3)ccc2OC[C@@H](C)N(C)C[C@@H]1C	3.2	11.3	29.7	nt	nt	nt	nt
CNC[C@@H]1Oc2ncc(C#CC3CCCCC3)cc2C(=O)N([C@@H](C)CO)C[C@@H]1C	nt	42.8	nt	nt	nt	nt	nt
C[C@H]1CN([C@@H](C)CO)C(=O)Cc2cc(NS(=O)(=O)c3ccc(Cl)cc3)ccc2O[C@H]1CN(C)S(=O)(=O)c1ccc(Cl)cc1	18.0	-73.8	61.1	nt	nt	nt	nt
CCCNC(=O)[C@@H]1[C@@H](CO)[C@@H]2Cn3c(ccc(-c4ccc(F)cc4)c3=O)[C@H]1N2CC	-5.3	3.7	40.8	nt	nt	nt	nt
CC(C)NC(=O)N1C[C@H]2[C@@H](c3ccccc31)[C@@H](CO)N2C(=O)c1ccncc1	3.2	2.1	-10.6	nt	nt	nt	nt
COc1ccc(S(=O)(=O)N(C)C[C@@H]2Oc3cc(C4=CCCC4)ccc3S(=O)(=O)N([C@@H](C)CO)C[C@H]2C)cc1	8.7	-46.1	42.0	nt	nt	nt	nt
CN1c2ccc(-c3cccc(F)c3)cc2[C@@H]2[C@@H](CCN2C(=O)c2ccncc2)[C@@H]1CO	1.6	26.7	73.1	nt	nt	nt	nt
CC(C)(C)[S@](=O)N1Cc2cc(C(=O)N3CCCCC3)nc(-c3cccc(-c4ccc(C#N)cc4)c3)c2[C@@H]1CCO	nt	-22.1	100.8*	107.4*	75.2	13.7	18.5
CCCNC(=O)C[C@H]1CC[C@@H]2[C@H](COC[C@H](O)CN2C(=O)Nc2ccccc2OC)O1	nt	8.1	-119.8	nt	nt	nt	nt
O=C(C[C@H]1CC[C@@H]2[C@H](COC[C@@H](O)CN2S(=O)(=O)c2ccc(F)cc2)O1)NCCN1CCCCC1	nt	-27.8	114.5*	16.4	-28.1	-9.8	-19.4
C[C@@H]1CN([C@H](C)CO)C(=O)Cc2cc(NC(=O)Nc3ccc(C(F)(F)F)cc3)ccc2O[C@H]1CN(C)S(C)(=O)=O	6.0	-1.4	-31.6	nt	nt	nt	nt
CO[C@H]1O[C@H](CO)[C@@H](OC(=O)c2ccc(Br)cc2)[C@H](OC(=O)c2cc3ccccc3[nH]2)[C@H]1OC(=O)c1cc2ccccc2[nH]1	7.0	nt	nt	nt	nt	nt	nt
C[C@@H]1CN([C@H](C)CO)C(=O)c2cccc(NC(=O)CCCCCC(=O)Nc3ccccc3N)c2O[C@@H]1CN(C)S(=O)(=O)c1ccc(F)cc1	-0.9	-80.0	nt	nt	nt	nt	nt
CC(C)NC(=O)N(C)C[C@H]1Oc2cc(C#Cc3ccccn3)ccc2S(=O)(=O)N([C@@H](C)CO)C[C@H]1C	-2.8	-23.4	47.7	nt	nt	nt	nt
Cc1ccccc1S(=O)(=O)N1CC[C@@H]2[C@H]1c1cc(-c3ccc(C#N)cc3)ccc1N(C)[C@H]2CO	7.9	11.0	91.4	nt	nt	nt	nt
O=C(C[C@H]1CC[C@H]2[C@@H](COC[C@@H](O)CN2S(=O)(=O)c2ccc(Cl)cc2)O1)NCc1ccc(Cl)c(Cl)c1	nt	1.8	103.7*	100.1*	41.1	28.9	55.5*
COc1ccc(C#Cc2ccc([C@H]3[C@@H](CO)N4CCCCN(S(=O)(=O)c5ccccc5)C[C@@H]34)cc2)cc1	-3.4	-0.4	102.8*	102.9*	84.5	3.2	0.0
C[C@@H]1CN([C@@H](C)CO)C(=O)c2cccc(NC(=O)C3CCCCC3)c2O[C@H]1CN(C)S(=O)(=O)c1ccc(F)cc1	-0.5	-24.6	1.2	nt	nt	nt	nt
SMILES	C diff HTS	Pf Dd2 inh	T cruzi growth-1	T cruzi growth-2	T cruzi growth-3	NIH3T3 tox	NIH3T3 tox 2
C[C@@H]1CN([C@@H](C)CO)C(=O)c2cc(NC(=O)Cc3cn(C)c4ccccc34)ccc2O[C@H]1CN(C)Cc1ccc(C(=O)Nc2ccccc2N)cc1	nt	-85.5*	-36.5	nt	nt	nt	nt
O=C(C1CCOCC1)N1CC2(C1)[C@H](c1ccccc1)[C@@H](CO)N2Cc1ccccc1F	0.5	11.6	nt	nt	nt	nt	nt
O=C(CN1CCOCC1)N1CCCCN2[C@H](C1)[C@H](c1ccc(-c3ccccc3)cc1)[C@@H]2CO	-6.4	14.7	-6.4	nt	nt	nt	nt
CN1c2ccc(-c3ccccc3F)cc2[C@H]2[C@H](CCN2C(=O)Nc2ccc(F)cc2)[C@H]1CO	75.2	4.7	?	111.1*	93.6	-14.8	45.4*
O=C(C1CCCC1)N1C[C@@H]2N[C@H](C1)C2c1ccc(-c2ccncc2)cc1 (some centres undefined)	-1.8	-1.4	nt	nt	nt	nt	nt
C[C@@H]1CN([C@@H](C)CO)S(=O)(=O)c2ccc(-c3ccc(F)cc3)cc2O[C@@H]1CN(C)C(=O)Nc1ccccc1F	-2.8	-19.3	98.0*	102.5*	42.9	-1.7	23.6
C[C@H]1CN([C@@H](C)CO)C(=O)c2cc(NS(C)(=O)=O)ccc2O[C@H]1CN(C)CC1CCCCC1	13.2	42.1	34.0	nt	nt	nt	nt
C[C@@H]1CN([C@@H](C)CO)S(=O)(=O)c2ccc(C#CC3CC3)cc2O[C@H]1CN(C)Cc1ccccn1	-6.2	-36.8	?	99.7*	79.3	64.5*	72.2*
C[C@@H]1CN([C@@H](C)CO)S(=O)(=O)c2ccc(C3=CCCCC3)cc2O[C@@H]1CN(C)CC1CC1	nt	-50.4	51.2	nt	nt	nt	nt
